According to PubChem BioAssay (Tox21):
Records with an inconclusive call do not appear. Calls of active or inactive are those of the source. Unless noted, calls follow the shape of the dose curve; as a rule, active = well fitted curve in the direction sought with a large enough effect in the repeat runs; inconclusive = weak or mixed curves; inactive = no such curve, though single readings can be large; an effect the other way counts as inactive or inconclusive.

Assays:
[1] = qHTS assay to identify small molecule antagonists of the estrogen receptor alpha (ER-alpha) signaling pathway using the BG1 cell line in the presence of 0.1 nM 17-beta-estradiol - cell viability counter screen (AID 1259241); also: nearly all actives have a fitted effect of over 40% in size
Outline: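 VM7Luc4E2 cells (endogenous ER-alpha, 4×ERE-luciferase), hormone-starved 5 days in charcoal-stripped FBS, were treated with compounds plus 0.1 nM 17beta-estradiol for 22 hr at 37C; viability read in same wells as CellTiter-Fluor live-cell protease fluorescence.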

[2] = qHTS assay to identify small molecule antagonists of the androgen receptor (AR) signaling pathway using the MDA cell line in the presence of 0.5 nM R1881 - cell viability counter screen (AID 1259242); also: nearly all actives have a fitted effect of over 45% in size
Outline: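 Concentration-response screen of compounds for toxicity in MDA-kb2 reporter cells: 16 hr at 37C with 0.5 nM R1881, endpoint live-cell protease fluorescence measured in the reporter wells.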

[3] = target: Estrogen receptor (Homo sapiens) (UniProt P03372); test: qHTS assay to identify small molecule antagonists of the estrogen receptor alpha (ER-alpha) signaling pathway using the BG1 cell line in the presence of 0.1 nM 17-beta-estradiol (AID 1259244); also: nearly all actives have a fitted effect of over 50% in size
Outline: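 Compounds were tested against 0.1 nM (final) 17beta-estradiol in VM7Luc4E2 cells, which express full-length ER-alpha and an ERE-luciferase reporter; luminescence was recorded following 22 h exposure.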

[4] = qHTS assay to identify small molecule phospholipidosis (PLD) inducers (AID 1259344; active = well fitted curve in the direction sought with a large enough effect; an effect the other way counts as inactive or inconclusive)
Outline: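 After 4 h attachment on collagen I, HepG2 cells were dosed with compound alongside LipidTOX Red, kept 24 h at 37 C, fixed, and imaged for lamellar phospholipid pits.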

[5] = qHTS assay to identify small molecule HDAC inhibitors (AID 1259364);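 also: wild-type HCT-116 cells with endogenous class I/II HDAC activity; top concentration of the series differs between compounds; nearly all actives have a fitted effect of over 45% in size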
Outline: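 Screening used wild-type human colon HCT-116 cells incubated overnight, dosed with compounds for 2 hours, and assayed with a homogeneous luminogenic HDAC I/II reagent for 30 minutes at room temperature.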

[6] = qHTS assay to identify small molecule HDAC inhibitors - cell viability counter screen (AID 1259365); also: series mostly up to about 92 µM; nearly all actives have a fitted effect of over 50% in size
Outline: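 Wild-type HCT-116 cells were seeded at 1,500 per well, incubated overnight at 37 C, then exposed to compounds in DMSO for 2hr. Viability was read by CellTiter-Glo luminescence after 30min at room temperature.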

[7] = qHTS assay to identify small molecule agonists of the sonic hedgehog signaling (Shh) pathway - cell viability counter screen (AID 1259366); also: nearly all actives have a fitted effect of over 50% in size
Outline: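 NIH/3T3-derived 3T3 Gli1-Luc cells (stable Gli1-responsive firefly luciferase reporter) were seeded, rested 4 hr at 37 C/5% CO2, then exposed to compounds in DMSO for 24 hr; viability was read by CellTiter-Fluor fluorescence in the same wells.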

[8] = qHTS assay to identify small molecule agonists of the sonic hedgehog signaling (Shh) pathway (AID 1259368; calls by dose curve; also: series mostly up to about 92 µM; nearly all actives have a fitted effect of over 15% in size)
Outline: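 Hedgehog pathway agonism scored by increased firefly luciferase luminescence in 3T3Gli1-Luc cells treated 24 hr at 37 C; detection used a 30 min room-temperature reagent incubation.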

[9] = target: Estrogen receptor beta (Homo sapiens) (UniProt Q92731); test: qHTS assay to identify small molecule agonists of the estrogen receptor beta (ER-beta) signaling pathway (AID 1259377; active = well fitted activation curve with a large enough effect in the signal ratio in the repeat runs, not every such curve was filed as active; the % refers to the signal ratio)
Outline: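 ER-beta-UAS-bla HEK293T (GripTite) cells carrying a UAS-driven beta-lactamase reporter, in medium with 2% charcoal-stripped FBS, were exposed to compounds for 16 hr at 37C; LiveBLAzer B/G FRET substrate was then added and fluorescence read after 2 hours at room temperature.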

[10] = target: Estrogen receptor beta (Homo sapiens) (UniProt Q92731); test: qHTS assay to identify small molecule antagonists of the estrogen receptor beta (ER-beta) signaling pathway (AID 1259378; active = well fitted inhibition curve with a large enough effect in the signal ratio in the repeat runs, not every such curve was filed as active; the % refers to the signal ratio)
Outline: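 ER-beta-UAS-bla HEK293T (GripTite) cells in 2% charcoal-stripped FBS medium were preincubated 6 hr at 37C, dosed with compound, then stimulated with 1 nM E2 (final) for 16 hr; beta-lactamase reporter read by B/G FRET fluorescence after 2 hr substrate loading.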

[11] = qHTS assay to identify small molecule agonists of the androgen receptor (AR) signaling pathway in the presence of an antagonist - cell viability counter screen (AID 1259379);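 also: MDA-kb2 human breast cancer cells carrying an MMTV luciferase reporter; series mostly up to about 92 µM; nearly all actives have a fitted effect of over 25% in size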
Outline: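 MDA-kb2 viability measured by CellTiter-Fluor fluorescence in the same wells as the luciferase signal; nilutamide 3.0uM final; 15-point compound titration; 16 hr at 37C.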

[12] = qHTS assay to identify small molecule antagonists of the estrogen receptor beta (ER-beta) signaling pathway - cell viability counter screen (AID 1259382); also: series mostly up to about 92 µM; nearly all actives have a fitted effect of over 55% in size
Outline: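 Readout: luminescence, CellTiter-Glo, same wells as bla assay. System: ER-beta-UAS-bla GripTite HEK293T, 2% charcoal-stripped FBS. Exposure: compounds plus 1nM 17-beta-estradiol, 16 hr, 37C.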

[13] = target: Estrogen receptor (Homo sapiens) (UniProt P03372); test: qHTS assay to identify small molecule agonists of the estrogen receptor alpha (ER-alpha) signaling pathway in the presence of an antagonist (AID 1259383; calls by dose curve; also: top concentration of the series differs between compounds; nearly all actives have a fitted effect of over 15% in size)
Outline: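 Quantitative HTS confirmation: compounds titrated at 15 concentrations onto estrogen-deprived VM7Luc4E2 cells carrying a four-ERE luciferase construct, with ICI-182,780 present at 10.0nM final. Signal is luminescence after 22hr exposure.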

[14] = qHTS assay to identify small molecule agonists or antagonists of the thyroid stimulating hormone receptor (TSHR) signaling pathway - wild type cell line counter screen (AID 1259384; calls by dose curve)
Outline: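 Wild-type HEK293 cells were plated 18 h at 37 C/5% CO2, pin-dosed with compound plus Ro20-1724 medium, held 30 min at room temperature, then given cAMP-d2 and anti-cAMP-cryptate; fluorescence was read after 1 h. Fifteen concentrations, triplicate.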

[15] = target: Thyrotropin receptor (Homo sapiens) (UniProt P16473); test: qHTS assay to identify small molecule antagonists of the thyroid stimulating hormone receptor (TSHR) signaling pathway (AID 1259385; calls by dose curve; also: nearly all actives have a fitted effect of over 20% in size)
Outline: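 TSHR-HEK293 cells were plated and held 18 h at 37C/5% CO2, then given compound plus Ro20-1724 and stimulated with TSH at 1.5 ng/mL final. After 30 min at room temperature, cAMP was detected with cAMP-d2/anti-cAMP-cryptate (1 h) by fluorescence.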

[16] = qHTS assay to identify small molecule antagonists of the sonic hedgehog signaling (Shh) pathway (AID 1259369; calls by dose curve; also: nearly all actives have a fitted effect of over 45% in size)
Outline: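 NIH/3T3 stable Gli1-Luc clone, 2,000 cells/well, 4hr settle; cpd + conditioned medium 24hr; Luc reagent 30min RT; luminescence.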

[17] = qHTS assay to identify small molecule agonists of the estrogen receptor beta (ER-beta) signaling pathway - cell viability counter screen (AID 1259380); also: nearly all actives have a fitted effect of over 30% in size
Outline: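 Measured: luminescence from CellTiter-Glo after 30 min at room temperature, added to wells already read for the LiveBLAzer FRET reporter (2 hr substrate); ER-beta-UAS-bla HEK293T cells had 16 hr compound treatment at 37C, 5% CO2.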

[18] = qHTS assay to identify small molecule antagonists of the sonic hedgehog signaling (Shh) pathway - cell viability counter screen (AID 1259367); also: nearly all actives have a fitted effect of over 55% in size
Outline: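 Conditioned medium drove Shh signaling in 3T3 Gli1-Luc cells exposed to compounds at 37C and 5% CO2. Viability was determined from CellTiter-Fluor fluorescence, with reagent incubated 1 hr after 23 hr of treatment.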

[19] = target: Androgen receptor (Homo sapiens) (UniProt P10275); test: qHTS assay to identify small molecule agonists of the androgen receptor (AR) signaling pathway in the presence of an antagonist (AID 1259381; calls by dose curve; also: nearly all actives have a fitted effect of over 15% in size)
Outline: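 Luminescent ONE-Glo read, 30min at room temperature, follows 16hr compound exposure (15 concentrations) of MDA-kb2 cells at 37C, 0% CO2, with nilutamide added at 3.0uM final.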

[20] = target: Androgen receptor (Homo sapiens) (UniProt P10275); test: qHTS assay to identify small molecule antagonists of the androgen receptor (AR) signaling pathway using the MDA cell line in the presence of 0.5 nM R1881 (AID 1259243); also: nearly all actives have a fitted effect of over 50% in size
Outline: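 With R1881 held at 0.5 nM (final), compound effects on MMTV-luciferase expression in MDA-kb2 cells were scored by luminescence after a 16 hr, 37C incubation.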
% is scaled to controls: 0 for no effect and ±100 for the full control effect.

Sequence of Estrogen receptor beta (Homo sapiens) (Q92731 whole entry, looked up): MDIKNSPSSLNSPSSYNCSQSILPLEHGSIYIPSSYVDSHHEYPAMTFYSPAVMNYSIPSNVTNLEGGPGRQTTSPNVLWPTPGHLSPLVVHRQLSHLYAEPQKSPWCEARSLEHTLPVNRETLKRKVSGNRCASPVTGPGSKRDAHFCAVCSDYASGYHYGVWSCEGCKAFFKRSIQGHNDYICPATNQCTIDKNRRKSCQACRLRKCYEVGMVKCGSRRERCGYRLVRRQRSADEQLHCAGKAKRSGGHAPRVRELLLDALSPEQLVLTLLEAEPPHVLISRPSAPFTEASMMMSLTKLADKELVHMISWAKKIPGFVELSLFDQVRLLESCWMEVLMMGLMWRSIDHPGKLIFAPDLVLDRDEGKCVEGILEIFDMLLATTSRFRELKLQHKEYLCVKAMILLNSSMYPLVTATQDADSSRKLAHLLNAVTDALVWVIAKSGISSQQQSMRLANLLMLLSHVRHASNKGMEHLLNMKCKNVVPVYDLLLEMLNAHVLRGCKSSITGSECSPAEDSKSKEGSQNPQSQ
Sequence of Thyrotropin receptor (Homo sapiens) (P16473 whole entry, looked up): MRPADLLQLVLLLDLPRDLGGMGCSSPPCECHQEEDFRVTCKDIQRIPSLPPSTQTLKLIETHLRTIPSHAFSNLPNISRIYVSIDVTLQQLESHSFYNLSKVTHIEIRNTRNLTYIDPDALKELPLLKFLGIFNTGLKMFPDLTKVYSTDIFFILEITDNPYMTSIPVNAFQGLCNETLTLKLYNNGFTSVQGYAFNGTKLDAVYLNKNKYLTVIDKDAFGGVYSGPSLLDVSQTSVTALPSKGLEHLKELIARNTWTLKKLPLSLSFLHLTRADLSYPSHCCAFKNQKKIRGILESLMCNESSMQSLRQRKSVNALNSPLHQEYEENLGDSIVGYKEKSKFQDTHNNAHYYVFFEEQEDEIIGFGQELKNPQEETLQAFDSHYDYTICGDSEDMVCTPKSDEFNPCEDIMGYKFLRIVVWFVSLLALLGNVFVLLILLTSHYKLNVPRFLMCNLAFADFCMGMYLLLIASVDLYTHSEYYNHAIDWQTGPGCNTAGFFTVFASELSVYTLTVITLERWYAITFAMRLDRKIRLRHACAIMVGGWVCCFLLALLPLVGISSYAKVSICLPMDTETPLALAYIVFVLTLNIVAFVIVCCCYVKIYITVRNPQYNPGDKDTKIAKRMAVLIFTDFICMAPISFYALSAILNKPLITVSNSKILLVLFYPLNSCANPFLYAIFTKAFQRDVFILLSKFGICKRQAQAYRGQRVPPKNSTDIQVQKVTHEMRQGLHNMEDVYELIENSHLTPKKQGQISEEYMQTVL
Sequence of Estrogen receptor (Homo sapiens) (P03372 whole entry, looked up): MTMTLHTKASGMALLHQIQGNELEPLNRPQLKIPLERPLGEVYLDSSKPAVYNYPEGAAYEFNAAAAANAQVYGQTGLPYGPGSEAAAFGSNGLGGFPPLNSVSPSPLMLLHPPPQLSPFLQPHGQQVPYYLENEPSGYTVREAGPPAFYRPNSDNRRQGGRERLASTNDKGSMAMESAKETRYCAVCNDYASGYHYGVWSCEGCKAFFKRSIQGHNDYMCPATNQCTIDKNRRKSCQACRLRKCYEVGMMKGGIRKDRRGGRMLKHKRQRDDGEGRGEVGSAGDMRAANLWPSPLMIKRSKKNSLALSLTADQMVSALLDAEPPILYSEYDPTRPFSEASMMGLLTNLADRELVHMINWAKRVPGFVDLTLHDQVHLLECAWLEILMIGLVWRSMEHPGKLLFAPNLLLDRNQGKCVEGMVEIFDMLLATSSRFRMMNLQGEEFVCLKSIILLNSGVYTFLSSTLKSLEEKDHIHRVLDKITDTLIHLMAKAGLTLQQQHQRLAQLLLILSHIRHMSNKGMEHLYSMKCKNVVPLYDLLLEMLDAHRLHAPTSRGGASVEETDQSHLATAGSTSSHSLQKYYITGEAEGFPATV
Sequence of Androgen receptor (Homo sapiens) (P10275 whole entry, looked up): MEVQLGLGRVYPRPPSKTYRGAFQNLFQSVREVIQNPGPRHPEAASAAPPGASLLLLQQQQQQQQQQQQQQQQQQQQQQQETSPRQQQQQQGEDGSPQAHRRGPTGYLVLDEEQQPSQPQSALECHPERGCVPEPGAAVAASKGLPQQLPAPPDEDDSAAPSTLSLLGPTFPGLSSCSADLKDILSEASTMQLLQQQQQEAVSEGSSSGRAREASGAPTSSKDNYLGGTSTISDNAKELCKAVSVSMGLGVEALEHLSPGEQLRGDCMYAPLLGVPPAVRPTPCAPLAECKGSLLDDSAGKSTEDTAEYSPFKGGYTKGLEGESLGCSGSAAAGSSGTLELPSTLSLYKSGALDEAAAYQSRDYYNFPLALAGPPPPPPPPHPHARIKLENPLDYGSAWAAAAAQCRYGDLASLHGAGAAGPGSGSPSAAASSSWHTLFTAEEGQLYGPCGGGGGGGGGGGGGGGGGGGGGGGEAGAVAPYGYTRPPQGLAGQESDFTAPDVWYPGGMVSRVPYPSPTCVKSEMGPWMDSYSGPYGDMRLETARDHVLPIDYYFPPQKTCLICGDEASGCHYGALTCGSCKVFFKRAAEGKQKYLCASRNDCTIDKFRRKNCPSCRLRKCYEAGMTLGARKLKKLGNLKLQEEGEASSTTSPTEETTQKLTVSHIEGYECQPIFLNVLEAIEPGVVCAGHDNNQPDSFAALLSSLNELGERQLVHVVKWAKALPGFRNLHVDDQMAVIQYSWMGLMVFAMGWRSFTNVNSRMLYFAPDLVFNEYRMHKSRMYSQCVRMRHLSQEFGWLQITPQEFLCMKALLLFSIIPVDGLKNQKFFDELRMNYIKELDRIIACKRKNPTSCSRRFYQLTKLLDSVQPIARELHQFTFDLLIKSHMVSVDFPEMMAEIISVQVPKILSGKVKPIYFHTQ

O=C1OC(c2ccc(O)c(S(=O)(=O)O)c2)(c2ccc(O)c(S(=O)(=O)O)c2)c2c(Br)c(Br)c(Br)c(Br)c21
inactive: outcome [1] | outcome [2] | Potency [3] | outcome [4] | Potency [5] | outcome [6] | Potency [7] | outcome [8] | outcome [9] | Potency [10] | Potency [11] | Potency [12] | Potency [13] | Potency [14] | Potency [15]

CC(C)NCC(O)c1ccc(N)c(C#N)c1 (centres undefined)
inactive: outcome [1] | outcome [2] | Potency [3] | outcome [4] | Potency [5] | outcome [6] | Potency [7] | outcome [8] | Potency [16] | outcome [9] | Potency [11] | Potency [17] | Potency [12] | Potency [13] | Potency [15]

O=C(O)c1ccc2[nH]cc(CCCCN3CC=C(c4ccccc4)CC3)c2c1
inactive: outcome [1] | outcome [2] | Potency [3] | outcome [4] | Potency [5] | outcome [6] | Potency [7] | Potency [18] | outcome [8] | Potency [11] | Potency [19] | Potency [13] | Potency [14] | Potency [15]

O=C1CN=C(c2ccccc2)c2cc([N+](=O)[O-])ccc2N1
inactive: outcome [1] | outcome [2] | Potency [3] | outcome [4] | Potency [5] | outcome [6] | Potency [7] | Potency [18] | Potency [16] | outcome [9] | Potency [10] | Potency [11] | Potency [17] | Potency [12] | Potency [13] | Potency [14] | Potency [15]

CC(Cl)(Cl)[N+](=O)[O-]
inactive: outcome [1] | outcome [2] | Potency [20] | Potency [3] | Potency [5] | Potency [7] | Potency [18] | outcome [8] | Potency [16] | outcome [9] | Potency [10] | Potency [11] | Potency [17] | Potency [19] | Potency [12] | Potency [13] | Potency [14] | Potency [15]

CC(=O)Nc1cc([As](=O)(O)O)ccc1O
inactive: outcome [1] | outcome [2] | Potency [3] | outcome [4] | Potency [5] | outcome [6] | Potency [7] | outcome [8] | Potency [16] | outcome [9] | Potency [10] | Potency [11] | Potency [17] | Potency [12] | Potency [13] | Potency [14] | Potency [15]

CC1=C(C(=O)O)N2C(=O)[C@@H](N)[C@H]2SC1
inactive: activity change, negative = cytotoxicity [1] 0.956% [at 19 µM] | viability change, negative = cytotoxic [2] 2.31% [at 19 µM] | activity change, negative = inhibition [3] 0.965% [at 19 µM] | activity change, negative = inhibition [5] 5.61% [at 19 µM] | activity change, negative = cytotoxicity [6] 3.22% [at 19 µM] | viability change, negative = cytotoxic [7] -3.69% [at 19 µM] | viability change, negative = cytotoxic [18] 2.83% [at 19 µM] | activity change [8] 0.0682% [at 18.9 µM] | activity change, negative = inhibition [16] -0.41% [at 19 µM] | activation [9] 1.69% [at 19 µM] | activity, negative = inhibition [10] 20.1% [at 19 µM] | activity change, negative = cytotoxicity [11] -2.71% [at 19 µM] | activity change, negative = cytotoxicity [17] 7.09% [at 19 µM] | activation [19] -0.0648% [at 19 µM] | activity change, negative = cytotoxicity [12] 15.3% [at 19 µM] | activation [13] 0.456% [at 19 µM] | cAMP activity change [14] 2.64% [at 18.9 µM, hits give high values] | activity change, negative = inhibition [15] 2.26% [at 19 µM]
